This is a sample that favours compounds with a hit; in the whole collection about 12% have one here.
ROMK primary: modulators of human ROMK potassium channel; P48048; Tet-inducible ROMK, thallium flux fluorescence; actives lie on both sides; B-score at 10 µM; actives 2% (n = 130,000); AID 1918;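 active = signal ratio slope over the read window, or its plate-corrected B-score, at least 3 SD from the plate mean, either direction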;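 note: B-score of the F/F0 ratio slope over 7 to 12 s after thallium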
Target sequence (P48048 whole entry, looked up): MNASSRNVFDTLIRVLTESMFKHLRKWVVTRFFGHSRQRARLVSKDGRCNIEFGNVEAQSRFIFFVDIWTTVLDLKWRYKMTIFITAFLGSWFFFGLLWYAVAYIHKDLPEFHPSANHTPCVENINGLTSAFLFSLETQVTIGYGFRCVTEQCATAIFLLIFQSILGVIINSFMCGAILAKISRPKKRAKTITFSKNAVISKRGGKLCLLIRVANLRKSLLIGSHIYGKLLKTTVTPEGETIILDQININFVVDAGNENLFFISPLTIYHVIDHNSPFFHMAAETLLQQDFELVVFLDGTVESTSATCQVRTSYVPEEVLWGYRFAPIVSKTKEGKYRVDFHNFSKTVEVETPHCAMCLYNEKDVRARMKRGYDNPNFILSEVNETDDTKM
Lmaj promast: Leishmania major promastigote growth inhibition; Leishmania major promastigotes, resazurin fluorescence viability; inhibition, % at 10 µM; actives 9% (n = 200,000); in the data active = inhibition above about 50%;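 note: promastigotes grown with compound for 44 hours at 28 °C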
Cl transport mod: modulators of human KCC2 chloride dependent transport; KCC2 cells, thallium flux FluoZin-2 fluorescence; actives 2.2% (n = 190,000); B-score of Tl+ flux slope (higher = more flux/activation; lower = inhibition) at 10 µM; AID 1456;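 active = thallium flux slope and its plate-corrected score both differing from the plate sample mean at a set confidence after two filtering rounds, in either direction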;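 note: slope of fluorescence scaled to starting intensity during 10 to 20 s after thallium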
m-calpain inh: inhibitors of pig calpain II | actives 0.37% (n = 220,000) | AID 1236 | purified calpain II, fluorogenic peptide substrate, 30 min | inhibition, % at 16 µM;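 active = inhibition above about 50%, limit read from the data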
WT yeast gro inh: growth inhibition of WT yeast, mitochondrial fusion screen; mitochondrial fusion phenotypic screen, WT strain; inhibition, % at 10 µM; actives 2.1% (n = 190,000); AID 1362; in the data active = inhibition above about 58%; tested in S. cerevisiae
* marks the source's active call; other numbers are inactive results; · = no result given.

SMILES | ROMK primary | Lmaj promast | Cl transport mod | m-calpain inh | WT yeast gro inh
CCC(c1nnnn1CS(=O)(=O)c1ccc(C)cc1)N1CCN(c2nc3ccccc3s2)CC1 (stereo not given) | · | 98* | -1.7 | -76 | 36
O=C1NC(N2CCOCC2)=N/C1=C/c1ccc2c(c1)OCO2 | -0.31 | -1 | 1.3 | -23 | 2
O=S(=O)(c1ccc(-c2csc(Nc3ccc(F)cc3)n2)cc1)N1CCCC1 | 1.1 | 64* | 0.041 | 16 | 29
COc1ccc(/C=C2\C(=O)N(c3nc(-c4ccc(Br)cc4)cs3)N=C2c2ccccc2)cc1 | 0.5 | -1 | · | · | ·
C/C(=N\NC(=O)COc1ccc(C(C)(C)C)cc1)c1ccc(N2CCOCC2)cc1 | · | 74* | -0.052 | -17 | 29
NS(=O)(=O)c1ccc(-n2cccc2C=O)cc1 | -0.75 | -3 | 1.1 | -19 | -6
CCOC(=O)C1CN(S(=O)(=O)c2ccc(C)cc2)C1 | · | 0 | · | 53* | -6
NC(=O)c1cnn(-c2cc(Oc3ccccc3)ncn2)c1N | · | -11 | 1.3 | -17 | -22
Cc1ccc(N2/C(=N/c3nc(C)cc(C)n3)NC(=O)CC2C(=O)O)cc1 (stereo not given) | 0.0097 | 1 | 0.36 | -13 | 0
NS(=O)(=O)c1cccc(NC(=O)CN2CCN(Cc3ccc4c(c3)OCO4)CC2)c1 | · | 53* | -0.61 | -2 | -13
COc1ccc(C(=O)NC(NC(=S)Nc2ccc(S(N)(=O)=O)cc2)C(Cl)(Cl)Cl)cc1 (stereo not given) | 0.28 | -13 | · | -37 | 18
CNc1nc(N/N=C/c2cc3c(cc2[N+](=O)[O-])OCO3)nc(Nc2ccccc2)n1 | · | 65* | -0.6 | -170 | 14
CC(C)(C)NCCCCOc1ccc(F)cc1 | -0.03 | 99* | · | 22 | 8
O=C(NCc1ccc2c(c1)OCO2)C1CC(=O)N(c2ccc(O)cc2)C1 (stereo not given) | · | 0 | · | -26 | 6
CC(C)C[C@H](NC(=O)c1nc[nH]c1C(=O)NCc1ccccc1)C(=O)OC(C)(C)C | · | 3 | 0.29 | 60* | 36
CC1CCN(c2nc(Cl)nc(Nc3ccc([N+](=O)[O-])cc3)n2)CC1 | -1.6 | 23 | -0.3 | -44 | 78*
Cc1cc(F)c(F)c(C(=O)N2C(C)CCCC2C)c1Cl (stereo not given) | -0.61 | -3 | 0.6 | 6 | -5
CCOC(=O)c1c(C)n(-c2ccc(C)cc2)c2c(C(C(C)=O)C(=O)O)c(Br)c(O)c(O)c12 (stereo not given) | -0.064 | 50* | -0.0037 | -42 | 43
CCN(CC)c1ccc(NC(=O)CC2Oc3ccccc3NC2=O)c(C)c1 (stereo not given) | · | 6 | · | -14 | -1
CCC1CCCCN1c1ccc([N+](=O)[O-])cc1/C=N/NC(=O)Cn1c2ccccc2c(=O)c2ccccc21 (stereo not given) | -0.41 | 51* | -0.35 | -105 | -6
O=S(=O)(c1ccc(-c2ccon2)s1)N1CCN(CCN2CCOCC2)CC1 | -0.87 | · | -0.15 | 1 | ·
Cc1nn(C2CCS(=O)(=O)C2)c(Cl)c1/C=C/C(=O)OCC(=O)Nc1ccc2c(c1)OCO2 (stereo not given) | -1.4 | -9 | 0.0092 | -10 | -19
COc1ccccc1NC(=O)CN1C(=O)C(C)SC(C)C1=O (stereo not given) | · | -6 | -0.41 | -4 | 9
Cc1ccc2c(c1)nnn2C1CCN(S(=O)(=O)c2ccc(C(=O)N3CC(C)CC(C)C3)cc2)CC1 (stereo not given) | · | 33 | -0.39 | 51* | 20
CC1CCCCC12NC(=O)N(CC(=O)Nc1ccccc1N1CCOCC1)C2=O (stereo not given) | -0.37 | 5 | 0.11 | -13 | -12
SMILES | ROMK primary | Lmaj promast | Cl transport mod | m-calpain inh | WT yeast gro inh
COc1ccc(-n2c(=S)[nH]c3ccccc32)cc1 | 0.36 | 53* | 23* | 28 | -3
O=C(NCc1ccco1)c1cccc(NC(=O)c2ccco2)c1 | -0.31 | 79* | · | -57 | -6
CS(=O)(=O)N(Cc1ccccc1F)c1ccccc1 | -0.036 | -6 | -1.3 | -24 | -17
Cc1cc(-c2nnc(SCC(=O)Nc3nccs3)o2)no1 | · | · | 1.1 | -22 | ·
Cn1cnnc1Sc1ccc(/C=C(\CC(=O)O)c2nc3ccccc3s2)cc1[N+](=O)[O-] | · | · | -1.5 | 13 | ·
CN(C)CCNC(=O)Nc1ccc([N+](=O)[O-])cc1 | 0.33 | -9 | 0.44 | -18 | 10
CC(=O)N1CCC(N(C(=O)Nc2ccc(F)cc2)C2CCCC2)CC1 | · | -6 | 0.0056 | -21 | 14
CCOC(=O)N1CCN(CC(O)COCC2=CCC3CC2C3(C)C)CC1 (stereo not given) | -0.22 | 94* | · | 6 | -3
O=C1c2ccccc2C(=O)N1CC(=O)N1c2ccccc2CCc2ccccc21 | 0.4 | -2 | 0.97 | -11 | 9
COc1cc(CN2CCCC(CO)(Cc3cccc(Cl)c3)C2)cc2c1OCO2 (stereo not given) | -0.09 | 73* | · | -24 | 23
Cc1cc(C(=O)NC2Cc3ccccc3C2)c(C)o1 | · | · | -0.16 | 4 | ·
Cc1c(CCOC(=O)c2ccccc2)sc[n+]1Cc1ccccc1 | -0.11 | -3 | 1.3 | 11 | 18
CC(/C=N\NC(=O)c1cccnc1)c1ccccc1 (stereo not given) | · | -5 | 0.23 | · | ·
Cc1ccc(C2=CC(C)(c3ccc(C)cc3)Nc3nc(C(F)(F)F)nn32)cc1 (stereo not given) | · | 39 | -0.037 | 11 | 71*
O=C1Nc2ccc(Br)cc2/C1=C/C1CC=CCC1 (stereo not given) | 0.14 | 99* | 0.82 | -13 | 78
COc1ccccc1NC(=O)N1CCc2[nH]c3ccc(Cl)cc3c2C1 | · | 95* | · | -4 | 47
N=C1/C(=C\c2ccc(OC(=O)c3ccco3)cc2)C(=O)N=C2SC=NN12 | -0.12 | 0 | -1.4 | 18 | 7
CCn1c(C)c(CCC(=O)O)c(=O)n2nc(-c3ccccc3OC)cc12 | · | 2 | 0.99 | -166 | 5
O=C(CCN1CCCCC1)Nc1ccccc1 | -1.4 | -3 | 2.2 | -15 | -2
O=C(O)CCn1cc(C(=O)O)c(-c2ccccc2)n1 | · | · | -0.45 | 14 | ·
CCN1C=C(C(=O)OC)C(c2cccc(OC)c2OC)C(C(=O)OC)=C1 | 0.41 | -7 | 0.57 | -409 | -8
Cc1cccc(NC(=O)C(C)n2cc([N+](=O)[O-])cn2)n1 (stereo not given) | 0.51 | 0 | 0.58 | -10 | 3
C=C(C)C1CC=C(C)/C(=N/Nc2ccccc2[N+](=O)[O-])C1 (stereo not given) | 0.6 | -1 | -0.22 | 14 | 30
CC(C)Oc1ccccc1C1Nc2ccccc2C(=O)N1c1ccc2c(c1)OCCO2 (stereo not given) | -0.33 | 63* | -2.6 | -479 | 34
O=C(NC1CCN(Cc2ccccc2)CC1)c1ccc(S(=O)(=O)NCc2ccco2)cc1 | -0.054 | 78* | -0.67 | -7 | -13
c1ccc(COc2ccccc2CNC2CCCC2)cc1 | 0.12 | 70* | -0.54 | 8 | 7
CCCCn1c(=O)[nH]c(=O)c2c1nc(-c1ccc(C)c([N+](=O)[O-])c1)n2CC | 0.38 | 99* | · | 6 | 18
COc1cccc(/C=N/NC(=O)C(=O)Nc2ccccc2OC(F)(F)C(F)F)c1O | · | 97* | -0.54 | -62 | 3
O=C(N/N=C/c1cc([N+](=O)[O-])ccc1N1CCCCCC1)c1ccccn1 | -0.1 | 60* | -0.33 | 38 | -8

Source: PubChem BioAssay
